Sampled rows, rich in hits. Any-hit rate of the full collection: about 7.8%.
HCMV antiviral – inhibitors of human cytomegalovirus | HFF cells, HCMV-luciferase reporter, 72 h; active compounds read low | activity change, negative = inhibition, % at 57.5 µM | 4.5% of 410,000 active | AID 1259415; in the data active = activity change below about -60%; inconclusive = no clear call, values can overlap the other calls; inactive = above about -39%
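Compounds were evaluated in HFFs infected with an HCMV luciferase reporter virus (MOI 1 PFU/cell). Luciferase in lysates collected 72 h post infection served as the replication measure.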
Vaccinia Venus – inhibitors of vaccinia virus (Venus reporter); Vaccinia virus Venus reporter expression, fluorescence; Potency, µM (highest dose often 36.5 µM), actives largely listed as inhibitors; 0.46% of 330,000 active; AID 720580; calls by dose curve; tested in A549 cells; also: nearly all actives have a fitted effect of over 30% in size
HCV inhibitor – HCV inhibition; Huh7.5.1 HCVcc-Cre infection, luciferase reporter, 44 h; Potency, µM (series often up to 41.8 µM), hits mostly inhibitors; 3.4% of 340,000 active; AID 651820; active = well fitted inhibition curve with a large enough effect; inconclusive = small, poorly fitted or top-dose-only effect, or another doubt; inactive = no such curve, though single readings can be large or run the other way
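Whole-lifecycle infectious HCVcc-Cre system; cells 1,000/well, compound then virus (~0.5 moi) added 4 h after plating, 44 h culture. Luciferase read 15 sec following 15 min substrate incubation, room temp.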
MARV entry inh – inhibitors of Marburg virus binding or cell entry | Marburg virus pseudotyped entry inhibition, cell reporter | Potency, µM (titrated, usually from 37.8 µM), hits mostly inhibitors | 1.8% of 300,000 active | AID 540276; calls by dose curve; tested in HEK293 cells
VACV mCherry inh – vaccinia inhibition (mCherry reporter); Potency, µM (doses to about 36.5 µM), usual class: inhibitors; 0.63% of 310,000 active; Vaccinia virus mCherry reporter infection, fluorescence; calls by dose curve; tested in A549 cells; also: nearly all actives have a fitted effect of over 35% in size
Lassa entry inh – blocks Lassa virus binding to or entry into cells; 1.2% of 300,000 active; Lassa virus pseudotype entry inhibition, cell reporter; AID 540256; Potency, µM (highest dose often 37.9 µM), actives largely listed as inhibitors; calls by dose curve; tested in HEK293 cells; also: nearly all actives have a fitted effect of over 50% in size
Numbers stand for hits; ! = not active in a repeat.

What do the screens show for `COc1ccc(Cl)cc1NC(=O)Cn1c(=O)n(CCC(=O)NCc2ccc3c(c2)OCO3)c(=O)c2ccccc21`?
HCMV antiviral: -64; Vaccinia Venus: inactive; MARV entry inh: inactive; VACV mCherry inh: inactive; Lassa entry inh: inactive

Results for COC(=O)/C=C1/S/C(=N/NC(=O)c2ccccc2C)NC1=O ?
HCMV antiviral: -104.8; HCV inhibitor: inactive; MARV entry inh: inactive; Lassa entry inh: inactive

What do the screens show for `C[C@@H]1CC2[C@@H]3CC[C@H]4CC(=O)CC[C@]4(C)C3=CC[C@]2(C)[C@@]1(O)C(=O)CO` (some centres undefined)?
HCMV antiviral: -101; Vaccinia Venus: inactive; HCV inhibitor: inconclusive; MARV entry inh: inactive; VACV mCherry inh: inactive; Lassa entry inh: inactive

Results for Cc1c(C#N)c(NC(=O)CCl)n(Cc2ccc(F)cc2)c1C ?
HCMV antiviral: -68; HCV inhibitor: inconclusive

What do the screens show for `COc1ccc(C(=O)N/N=C/c2ccc(OC)c(COc3ccc(F)cc3F)c2)cc1`?
HCMV antiviral: inactive; Vaccinia Venus: inactive; HCV inhibitor: inconclusive; MARV entry inh: inconclusive; VACV mCherry inh: inactive; Lassa entry inh: 2.2µM

How did CC1=C(C(=O)NC2CCCc3c2cnn3-c2cccc(C)c2C)OCCO1 (centres undefined) do in these assays?
HCMV antiviral: -79; Vaccinia Venus: inactive; HCV inhibitor: 3.5µM; MARV entry inh: inconclusive; VACV mCherry inh: inactive; Lassa entry inh: inconclusive

Results for CCOC(=O)c1c(NC(=O)CSc2ncccn2)sc2c1CCN(Cc1ccccc1)C2 ?
HCMV antiviral: inactive; HCV inhibitor: inconclusive; MARV entry inh: 16µM; Lassa entry inh: inconclusive

What do the screens show for `CCOCCCNC(=O)c1cc(Sc2cccc(Cl)c2)nc2ccccc12`?
HCMV antiviral: inconclusive; Vaccinia Venus: inactive; VACV mCherry inh: inactive; Lassa entry inh: inactive

What do the screens show for `COc1ccc([N+](=O)[O-])c(S(=O)(=O)c2ccccc2)n1`?
HCMV antiviral: -97; Vaccinia Venus: 11µM; HCV inhibitor: inconclusive; MARV entry inh: inconclusive; VACV mCherry inh: 11µM; Lassa entry inh: 7.1µM

What do the screens show for `CC(=O)Nc1ccc(C2C(=O)c3ccccc3C2=O)cc1`?
HCMV antiviral: inactive; Vaccinia Venus: inactive; HCV inhibitor: inconclusive; MARV entry inh: inactive; VACV mCherry inh: inactive; Lassa entry inh: inactive

Results for CCC(=O)Nc1cccc(C(=O)OC)c1 ?
HCMV antiviral: inactive; Vaccinia Venus: inactive; HCV inhibitor: inactive; MARV entry inh: inactive; VACV mCherry inh: inactive; Lassa entry inh: inactive

What do the screens show for `CCCCOc1ccc(-c2c(C#N)c(N)nc(SCC(N)=O)c2C#N)cc1`?
HCMV antiviral: inactive; Vaccinia Venus: inconclusive; HCV inhibitor: 5.01µM; MARV entry inh: inconclusive; Lassa entry inh: 4.47µM

Results for COc1ccc(-c2nc(CSCC(=O)N3CCN(c4ccc(F)cc4)CC3)c(C)o2)cc1 ?
HCMV antiviral: -90.2; Vaccinia Venus: inconclusive; MARV entry inh: inconclusive; VACV mCherry inh: inconclusive; Lassa entry inh: inactive

Results for CCOC(=O)/C(=N\O)C1=NC(C)(C)Cc2ccccc21 ?
HCMV antiviral: inactive; Vaccinia Venus: inactive; HCV inhibitor: inactive; MARV entry inh: inconclusive; VACV mCherry inh: inactive; Lassa entry inh: inactive

What do the screens show for `CC[n+]1ccc(/C=C/c2c[nH]c3ccccc23)cc1`?
HCMV antiviral: -94; HCV inhibitor: 2.8µM

How did CCCOc1ccc(C(=O)C(CN2CCCC2)c2ccccc2)cc1 (centres undefined) do in these assays?
HCMV antiviral: -82; Vaccinia Venus: 10µM; HCV inhibitor: inconclusive; MARV entry inh: inconclusive; VACV mCherry inh: inconclusive; Lassa entry inh: inconclusive

What do the screens show for `CCOC(=O)c1ccc(NC(=O)Nc2nc3ccccc3s2)cc1`?
HCMV antiviral: inactive; Vaccinia Venus: inactive; VACV mCherry inh: inactive

Results for CCCN(CC1CC1)c1cc2c(c3c1ccn3C)C1CCC2C1 (centres undefined) ?
HCMV antiviral: -62; Vaccinia Venus: inactive; MARV entry inh: 3.1µM; VACV mCherry inh: inactive

Results for CCCCN=CC1=C(O)CC(c2ccccc2)CC1=O (centres undefined) ?
HCMV antiviral: -62; Vaccinia Venus: inactive; HCV inhibitor: inactive; MARV entry inh: inconclusive; VACV mCherry inh: inactive; Lassa entry inh: inactive

What do the screens show for `Cc1cc([N+](=O)[O-])nn1CC(=O)Nc1ccc(Cl)cn1`?
HCMV antiviral: -60; Vaccinia Venus: inactive; HCV inhibitor: inactive; MARV entry inh: inactive; VACV mCherry inh: inactive; Lassa entry inh: inactive

How did Cc1ccc(S(=O)(=O)N2CCCN(c3nc4cc(C)ccc4cc3C#N)CC2)cc1 do in these assays?
HCMV antiviral: inactive; Vaccinia Venus: inactive; HCV inhibitor: 22µM; MARV entry inh: inconclusive; VACV mCherry inh: inactive; Lassa entry inh: inactive

How did Cc1ccc(-n2c(SCc3ccccc3F)nc3[nH]ncc3c2=O)cc1Cl do in these assays?
HCMV antiviral: inconclusive; Vaccinia Venus: inactive; VACV mCherry inh: inactive; Lassa entry inh: inconclusive

What do the screens show for `O=C(CN1C(=O)c2cccc3cccc1c23)NCc1ccc2c(c1)OCO2`?
HCMV antiviral: inactive; HCV inhibitor: inactive; MARV entry inh: inactive; Lassa entry inh: inactive

Results for CCCCOCCCNC(=S)Nc1ccc(S(=O)(=O)N2CCOCC2)cc1 ?
HCMV antiviral: inactive; HCV inhibitor: inactive

Results for CC(C)S(=O)(=O)c1csc(NC(=O)Nc2cc(Cl)ccc2Cl)c1Cl ?
HCMV antiviral: inactive; Vaccinia Venus: inactive; HCV inhibitor: 13µM; MARV entry inh: inconclusive; VACV mCherry inh: inactive; Lassa entry inh: inconclusive

Results for CS(=O)(=O)Nc1cccc(-c2nc(Nc3ccc(F)cc3)c3ccccc3n2)c1 ?
Vaccinia Venus: inactive; VACV mCherry inh: inactive

What do the screens show for `CCN(CC)CCOC(=O)c1ccc(NC(=O)CCCN2C(=O)/C(=C\c3cccs3)SC2=S)cc1`?
HCMV antiviral: inactive; HCV inhibitor: 10µM

What do the screens show for `CC(C)CCNc1nnnc2c1sc1nc(N3CCOCC3)c3c(c12)CC(C)(C)SC3`?
HCMV antiviral: inactive; Vaccinia Venus: inactive; HCV inhibitor: inactive; MARV entry inh: inactive; VACV mCherry inh: inactive; Lassa entry inh: inconclusive

Results for CCCN(C)CCCOc1cc2nc(N3CCCN(C)CC3)nc(NC3CCN(C)CC3)c2cc1OC ?
Vaccinia Venus: 13µM; VACV mCherry inh: inconclusive

Results for Cc1cc(N(C)Cc2ccccc2)n2nc(-c3ccc(C(C)(C)C)cc3)nc2n1 ?
HCMV antiviral: inconclusive; Vaccinia Venus: inactive; MARV entry inh: inactive; VACV mCherry inh: inactive; Lassa entry inh: inactive

What do the screens show for `CCc1nnc(N/N=C/c2ccc(-c3ccc([N+](=O)[O-])cc3)o2)n1N`?
HCMV antiviral: inactive; Vaccinia Venus: inconclusive; HCV inhibitor: inactive; MARV entry inh: inconclusive; VACV mCherry inh: inconclusive; Lassa entry inh: inactive

What do the screens show for `CCOC(=O)c1[nH]c(C)c(C(=O)OCC)c1C`?
HCMV antiviral: inactive; Vaccinia Venus: inactive; HCV inhibitor: inconclusive; VACV mCherry inh: inactive

High-throughput results (PubChem BioAssay)
